Assay results taken from PubChem BioAssay AID1508600 (Functional Genomics Laboratory (NCATS/FGL), 2020).
Among all 53,000 sequences or so, about 3,700 (7%) were called active.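 How the source made its calls: active means gene knockdowns whose robust z-score for IL-1 alpha signal is at least 2 or at most -2, so actives lie on both sides; inactive means the rest.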 The full list was thinned out, with actives kept by preference.

Assay: Components of the Cytosolic LPS Sensing Pathway: Gene Identification via Genome-wide siRNA Screen;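 further: robust z of the log signal after scaling to non-targeting control siRNA wells of the plate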
Settings: RAW264.7 macrophages, IL-1a HTRF, actives lie on both sides, screened at 100 nM (by protocol), cells primed 5 h with Pam3CSK4 first
Procedure, shortened: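 Using IL-1a HTRF as read-out, the screen measured release from RAW264.7 cells after 48h siRNA knockdown (100 nM), 5 h Pam3CSK4 priming and 24 h cytosolic LipidA. Values were expressed relative to negative-control wells as robust z-scores.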

| Sequence | z-score |
| --- | --- |
| GGACAAUUGAAAACUGCCUTT against Gpd1 | 2.95 (active) |
| GGCUCUUGUCACAUGAUCATT against Jagn1 | -1.77 (inactive) |
| GGACCUUGGGCAGAUUCAATT against Atp10d | 0.54 (inactive) |
| GCUCAGUCAUGUGACCGCATT against Fbxl18 | 2.93 (active) |
| GGGCUUUCCCAGUUCCUAATT against Bmp6 | 2.04 (active) |
| GGAAGGAGCUUCGAAAAAATT against Pex16 | 0.129 (inactive) |
| GGAAUUCCGAAUAUUCCAGTT against Tsen2 | 1.51 (inactive) |
| GGAAGGCCAUUUCAACUAATT against Olfr1367 | 1.54 (inactive) |
| GUAGUUAGGAACUCUUGCUTT against Thnsl2 | -0.086 (inactive) |
| GCAAGUCCUACAAUACAACTT against Tk1 | 5.5 (active) |
| GGCAACUUCAAGUCCAUAUTT against Pnma3 | 3.18 (active) |
| GCUUGCCUGACCUGAAACATT against Apool | -2.38 (active) |
| GGAAAGGCUGUUUCCUACCTT against Atox1 | 1.05 (inactive) |
| CCAAUUGGAAUCCCAUUUUTT against Cd47 | -0.273 (inactive) |
| GCGUGAUCAUUGAUGUGGATT against Slc5a7 | 0.364 (inactive) |
| GGUAGAGGUUAUAUAGGCATT against Ms4a6d | 0.282 (inactive) |
| GGCUAAGAAUGAGACUGGUTT against Abcg4 | -0.0869 (inactive) |
| GGAACAGAUCUCUGAUAUATT against Sub1 | 0.564 (inactive) |
| GCUGUCAGAAAUCUUCGACTT against E2f4 | 2.65 (active) |
| GGGUUUCAGUCUUCUUAUCTT against Olfr556 | -0.891 (inactive) |
| UCUCCUACCUAUGCACAUATT against Panx2 | -0.925 (inactive) |
| CCUGGCAGAGCAUUAUCUATT against Tmem201 | 0.558 (inactive) |

| Sequence | z-score |
| --- | --- |
| CCCAAUAACAUCUUAAGAUTT against Lyn | -0.254 (inactive) |
| GGAGACAACUGUCAAGCUGTT against Igdcc4 | -0.0921 (inactive) |
| GCUACUGCACAAAGUUACGTT against Ankrd36 | -0.0351 (inactive) |
| GGGCCUGCUCUCUUUUCUGTT against Mfsd14b | 1.18 (inactive) |
| UUUAAGGAUCUCGUGCGAATT against Olfr809 | -0.12 (inactive) |
| GGAAAAAUUAGACCGUGAGTT against Pcdhb4 | -0.299 (inactive) |
| GGGCUGGCUACGAUAAGCUTT against Tes | 1.53 (inactive) |
| AUUCAUUGGGAAAAAUUAUTT against Olfr127 | -2.38 (active) |
| GAAGUCUGUGACCAGUUCCTT against Fgf2os | 0.735 (inactive) |
| GGUGGAUGAUAAUGUUCUUTT against Gcnt3 | 0.911 (inactive) |
| CCCGACUGAAUGCUCGGAUTT against Rnf220 | 0.386 (inactive) |
| CGGAAGAAGCCAGUUAAGATT against Apol9b | 0.665 (inactive) |
| GUUGAACAAUCUUGUCCUGTT against Rps25 | 0.518 (inactive) |
| GGAAGAUGAAGAGUCAGAGTT against Setd1b | -2.52 (active) |
| GGAGAGAGGGAAAAAAGAATT against Sox4 | -0.317 (inactive) |
| GGGAAGGCACACCAUAGAATT against Zfp369 | 1.11 (inactive) |
| GCUGACUAAGGCUUGUAAUTT against Hrnr | -0.194 (inactive) |
| CCUCUUAGCUAGAUCUUACTT against Smu1 | -2.41 (active) |
| CGAUAAUGAAAGUGACCAUTT against Uri1 | -0.0814 (inactive) |
| GGCCCACAAGAAGAACAAGTT against Zfp423 | 1.29 (inactive) |
| CCAGGUGAAAACCAGGAUATT against Olfr205 | 0.925 (inactive) |
| GGAACUUGUACAAAUAGGATT against Lpcat1 | 0.587 (inactive) |

| Sequence | z-score |
| --- | --- |
| GCAGGUGAGAAAGUAUAAGTT against Mro | -1.09 (inactive) |
| GGAUCACAUCGAGAAAACCTT against Utrn | -1.57 (inactive) |
| GCCUGUAGCAGAGAACUUUTT against Tmem59l | 1.1 (inactive) |
| GCGAGCUUUAACCUUUCCATT against Olfr1028 | -2.49 (active) |
| CCUAGAUUCGGACAAGGAUTT against Kctd5 | -0.424 (inactive) |
| GGUACUCGAAUCUGACCUCTT against Nqo1 | 2.04 (active) |
| GGAUAUCUCACUGCUUUUATT against Mpp5 | 2.13 (active) |
| GGUCAAUGAACCAUCCCACTT against Padi6 | -0.983 (inactive) |
| GGCAGACUCUGCCUACUUATT against Utf1 | 1.01 (inactive) |
| GGAUGACUCUAUCUUUCUATT against Igfbp4 | 0.892 (inactive) |
| GGAGAAAGUCAAGACCCUCTT against Jund | 0.473 (inactive) |
| GAUUCUCAUCUCAAUAAGCTT against Serpinb9g | 0.439 (inactive) |
| GCUGUCCUUCUAUAACCCATT against Frmd5 | -1.68 (inactive) |
| GGACUGUCCUCCAAUUUGCTT against Nat8f3 | -2.6 (active) |
| GUGGAAAAUUGAAGGGACGTT against Ndufb3 | 3.69 (active) |
| GGCGAACUGAAGGAUAUGGTT against Anapc5 | 0.835 (inactive) |
| GGAAAAGACUAACGAGCGGTT against Med11 | -0.703 (inactive) |
| GGCCCACAGUUUGUGACUGTT against Larp7 | -1.1 (inactive) |
| CGACAACGACAUCAUGGAATT against Sfrp2 | 1.52 (inactive) |
| GGUCCCAUAUACCAGAUCUTT against Slc3a1 | 1.63 (inactive) |
| GGUACGGUAUGGAGAUCGGTT against Atpaf2 | 0.593 (inactive) |
| CCGAGUUUGGGAAUAACUUTT against Cacna1a | 1.45 (inactive) |

| Sequence | z-score |
| --- | --- |
| GCCUCACUUUGCCAUGCAUTT against Pou4f1 | -1.78 (inactive) |
| CCAAGCUUACACUAGUGUUTT against Cdk6 | -0.429 (inactive) |
| GGUCUCAGUUUCUCAGAAUTT against Siglece | -1.62 (inactive) |
| GGAUCUGGUACCCACCCAATT against Jak2 | -1.63 (inactive) |
| GGGCUCUUGCCAGAAAACGTT against Rsph3a | -0.524 (inactive) |
| GCUGAAGAGGCGCAUACAUTT against 2610318N02Rik | 3.07 (active) |
| GGUCACGAUGUAGCACGCUTT against Mtg1 | 0.996 (inactive) |
| GGAAAAAAAUGCUGUAUACTT against Insm1 | -0.599 (inactive) |
| CCCACAAAUUAAAGUCCGCTT against Cldn16 | 0.926 (inactive) |
| CCUGUACAUUGUGUAAUGUTT against Pcdh8 | 0.0925 (inactive) |
| GGCAUUGAGAAGUUUGAAGTT against Fmo9 | -1.07 (inactive) |
| CCAAGCUAUUGGCCCUGACTT against Defb38 | 0.251 (inactive) |
| GCCAGGAAUAGUGAUUAUUTT against Atp11c | -1.19 (inactive) |
| GGAGGAAGAAACAACAAUGTT against Calhm5 | 0.76 (inactive) |
| GCUACGCAUUGAGGAGCUATT against Pkn1 | 0.168 (inactive) |
| CGCCGCAGUAUUAAUGGCUTT against Nxph4 | 0.225 (inactive) |
| CCCUAUUGAUUCAACUUGGTT against Samt4 | 0.253 (inactive) |
| GGAGGCUUAUCCUAAAAAGTT against 6330444E15Rik | -1.02 (inactive) |
| GGACUUUGAGGAGAAGGAUTT against Rabep2 | -1.34 (inactive) |
| CGUAUUCUGGUAGUGAAGGTT against Olfr1384 | -2.3 (active) |
| GGUAUAAGGAUUCUUUGAATT against Alg13 | -2.8 (active) |
| GCUGGGAUAUGAAAUCUAUTT against Gprc6a | 2.74 (active) |

| Sequence | z-score |
| --- | --- |
| GGAUUUCCCAUCAAAGACGTT against Serpinf2 | 0.155 (inactive) |
| GGCAUAGCUCAGUGAUAGCTT against Tmem19 | 0.117 (inactive) |
| GGUACAUUGGCAUUGUGAATT against Hnrnpf | 0.525 (inactive) |
| CCUACCGUUACCUAAGUGATT against Kcnj5 | -1.15 (inactive) |
| GGAUGUCUCAAAGUAAGAATT against Cd55b | -0.124 (inactive) |
| GGAACUAAAUAUCCCUAUGTT against Polr3gl | -1.26 (inactive) |
| GGUGGUCACUAAGAAGUUCTT against Prps1l1 | 2.48 (active) |
| GGAAAAAAUACCAGAAACATT against Klre1 | -2.68 (active) |
| GCUCCAAUAGCGUAUAUUATT against Pigt | -0.75 (inactive) |
| GCUGUACUAUCUUUUUCAUTT against Olfr165 | -0.0549 (inactive) |
| GGCCCACAAGGCUGUUUUGTT against Zfp131 | 0.459 (inactive) |
| GGGCUUGAAAUUGAAAUGUTT against Ccl9 | -1.09 (inactive) |
| CCCUUGAAGAUGAAACCAGTT against Smarca5 | -0.277 (inactive) |
| GGACAUGUUUGUGUUAAAGTT against Ctnna1 | 0.187 (inactive) |
| GGAGAAGACCAUAAAGAAGTT against Flywch1 | -0.554 (inactive) |
| GGAGUAUCGUAAUGCGGACTT against C4b | 0.598 (inactive) |
| CCUUCACCUGGCUAUUAGATT against Kif12 | -0.14 (inactive) |
| GCCACUUACACUUACUUGATT against Olfr1331 | -0.15 (inactive) |
| GGGUGGACUGAAUGCUGAUTT against Qtrt1 | 0.665 (inactive) |
| GCUUAAGAGAUUCAAAUUGTT against Olfr1317 | 0.036 (inactive) |
